Screens as filed in PubChem BioAssay.
Hits are enriched below; roughly 0.59% of the tested compounds scored in any of these assays.
mIDH1 inhibitor: blocks human mutant IDH1 R132H enzyme | Potency, µM (doses to about 76.6 µM), hits mostly inhibitors | O75874 | AID 602179 | IDH1-R132H enzyme, NADPH consumption, diaphorase/resazurin fluorescence | hit rate 0.093% among 390,000; further: nearly all actives have a fitted effect of over 65% in size
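IDH1-R132H (0.5 ug/mL dispensed) in pH 7.5 Tris buffer was preincubated 30 min with compound, then given a substrate mix of 0.016 mM NADPH and 2 mM alpha-KG for 80 min at room temperature; remaining NADPH was read by diaphorase/resazurin fluorescence.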
Vif-APOBEC3G blk: inhibitors of Vif-APOBEC3G interaction | hit rate 0.076% among 410,000 | Q9HC16 | AID 602310 | HeLa A3G-eYFP + Vif (tagged APOBEC3G with the HIV-1 protein that degrades it), YFP fluorescence, overnight | Potency, µM (doses to about 46.1 µM), usual class: inhibitors; further: nearly all actives have a fitted effect of over 60% in size
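HeLa cells stably expressing Vif and C-terminally eYFP-tagged A3G, seeded overnight at 37 deg C, then exposed to compound by pintool overnight at 37 deg C. Rise in yellow fluorescence (Ex 488/Em 500-530, Acumen) marks blocked Vif-driven A3G degradation.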
LDHA inh: blocks human lactate dehydrogenase A. P00338. purified LDHA, NADH/diaphorase-resazurin fluorescence; hits give low values. activity change, % (values are at about 110 or 230 µM). hit rate 0.15% among 480,000; in the data active means activity change below about -30%; inconclusive means mostly about -25% to -30%
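Human LDH5 (2 nM) was incubated with 0.06 mM NADH and 0.2 mM pyruvate for 5 min at room temperature in Tris pH 7.4. Remaining NADH was coupled through diaphorase/resazurin, and resorufin fluorescence was read at 0 and 20 min.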
Vif-APOBEC3F blk: blocks the Vif interaction with APOBEC3F | HeLa A3F-eYFP + Vif (tagged APOBEC3F with the HIV-1 protein that degrades it), YFP fluorescence increase | Potency, µM (top dose mostly 46.1 µM) | hit rate 0.2% among 390,000 | AID 602313; further: nearly all actives have a fitted effect of over 65% in size
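Fluorescence increase (Ex 488/Em 500-530) after overnight compound treatment at 37 deg C flags inhibition of Vif-driven A3F-eYFP loss in stable HeLa A3F-eYFP/Vif cells seeded overnight beforehand.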
PTHR1 ag: activates the human parathyroid hormone receptor PTHR1. Potency, µM (series often up to 115 µM), most hits filed as activators. hit rate 0.075% among 410,000. HEK293 GP2 PTHR1 cells, GloSensor cAMP luminescence, 1 h. AID 743266. Q03431; further: nearly all actives have a fitted effect of over 55% in size
Target sequence (Q03431 whole entry, looked up): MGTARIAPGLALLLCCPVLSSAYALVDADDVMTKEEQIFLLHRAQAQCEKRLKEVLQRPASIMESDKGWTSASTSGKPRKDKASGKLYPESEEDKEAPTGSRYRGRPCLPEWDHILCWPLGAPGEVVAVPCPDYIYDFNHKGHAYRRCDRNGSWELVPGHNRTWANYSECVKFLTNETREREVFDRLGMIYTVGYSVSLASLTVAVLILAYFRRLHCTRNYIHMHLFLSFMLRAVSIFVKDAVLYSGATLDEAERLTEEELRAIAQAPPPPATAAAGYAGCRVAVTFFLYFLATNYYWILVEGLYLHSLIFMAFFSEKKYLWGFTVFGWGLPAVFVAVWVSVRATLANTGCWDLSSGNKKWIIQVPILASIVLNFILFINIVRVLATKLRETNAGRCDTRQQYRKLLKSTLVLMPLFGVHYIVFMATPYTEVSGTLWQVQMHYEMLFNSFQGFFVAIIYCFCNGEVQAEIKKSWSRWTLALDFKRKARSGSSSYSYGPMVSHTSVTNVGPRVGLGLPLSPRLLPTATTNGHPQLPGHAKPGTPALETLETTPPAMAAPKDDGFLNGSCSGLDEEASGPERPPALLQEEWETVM
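HEK-293-derived GP2 cells expressing PTHR1 and a GloSensor cAMP reporter, 3,000/well, plated overnight, given luciferin plus IBMX (each 0.5 mM as added) for 1 h at 37 °C, then compound for 1 h at 37 °C. Luminescence was read after 15 min at room temperature.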
PINK1 modulator: changes PINK1 expression; PINK1 immunofluorescence, high-content cytometry, 24 h; Potency, µM (top dose mostly 76.6 µM), actives largely listed as activators; hit rate 0.2% among 410,000; AID 624263; active means well fitted activation curve with a large enough effect; inconclusive means small, poorly fitted or top-dose-only effect; cell line not stated here; further: nearly all actives have a fitted effect of over 65% in size
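Decision-based qHTS: stable cells, 24 h exposure to five compound concentrations, CCCP as control. Fixed cells stained for PINK1 plus nuclear, mitochondrial and cell markers, cytometer read.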
Resorufin autofl: counter-screen for mutant IDH1 inhibitors: fluorescence interference | shares compounds with mIDH1 inhibitor | Resorufin detection reagent fluorescence interference, cell-free | inhibition of signal, % at 51.2 µM | 750 tested, under 10 active | AID 623980
IDH1 WT: wild-type IDH1 (human) inhibition counterscreen. AID 623995. WT IDH1 enzyme, NADPH diaphorase/resazurin fluorescence. shares compounds with mIDH1 inhibitor. Potency, µM (highest dose often 115 µM), actives largely listed as inhibitors. hit rate 9% among 750; further: nearly all actives have a fitted effect of over 55% in size
IDH1 R132H conf: mutant IDH1 (human) inhibition, confirmed. IDH1 R132H enzyme, NADPH diaphorase/resazurin fluorescence. Potency, µM (doses to about 76.6 µM), most hits filed as inhibitors. hit rate 83% among 750. shares compounds with mIDH1 inhibitor. AID 624002; further: nearly all actives have a fitted effect of over 50% in size
Hits are given with their value; n = inactive; u = inconclusive; x = no result shown. Unless noted, the call rests on the fitted dose curve; in most records, active means well fitted curve in the direction sought with a large enough effect; inconclusive means small, poorly fitted or top-dose-only effect, or another doubt; inactive means no such curve, though single readings can be large; an effect the other way counts as inactive or inconclusive.

SMILES	mIDH1 inhibitor	Vif-APOBEC3G blk	LDHA inh	Vif-APOBEC3F blk	PTHR1 ag	PINK1 modulator	Resorufin autofl	IDH1 WT	IDH1 R132H conf
CNC(=O)/C(C#N)=C/c1c(N(Cc2ccccc2)Cc2ccccc2)nc2ccccn2c1=O	52.1µM	n	n	n	n	n	n	n	25.1µM
Cc1ccccc1C(C(=O)NC1CCCC1)N(C(=O)Cc1cccs1)c1ccc2c(c1)OCCO2 (stereo not drawn)	6.6µM	n	n	n	n	x	n	n	4µM
O=c1[nH]c(/C=C/c2cccc([N+](=O)[O-])c2)c([N+](=O)[O-])c(=O)[nH]1	44.7µM	n	n	n	n	n	n	n	31.6µM
COc1cc(/C=C2\SC(=Nc3ccccc3)N(CCc3c[nH]c4ccccc34)C2=O)ccc1OC(C)C(=O)O (stereo not drawn)	u	n	n	n	n	n	x	x	x
CC(C)c1ccccc1OCC(O)Cn1cnc2c(cnn2-c2ccc(F)cc2)c1=O (stereo not drawn)	x	x	n	x	x	x	x	x	x
O=C(Cc1ccc(Cl)cc1)Nc1ncc([N+](=O)[O-])s1	n	n	n	n	n	u	x	x	x
COc1cc(/C=C(\C#N)c2nc3ccccc3o2)cc(OC)c1OC	x	x	n	x	x	x	x	x	x
O=C1C(F)=CC(COC(c2ccccc2)(c2ccccc2)c2ccccc2)OC1n1cc(F)c(=O)[nH]c1=O (stereo not drawn)	26.1µM	n	n	n	n	n	n	50.1µM	11.2µM
COc1ccccc1C1(CC(=O)O)CCOC(C(C)C)C1 (stereo not drawn)	n	n	n	n	n	n	x	x	x
O=C1c2ccccc2-c2onc3c(N4CCN(C5CCCCC5)CC4)cc(NCCO)c1c23	n	u	n	u	n	n	x	x	x
N=c1c(S(=O)(=O)c2ccccc2)cc2c(=O)n3ccccc3nc2n1CC1CCCO1 (stereo not drawn)	u	n	n	n	n	n	n	n	35.5µM
CCC(C)NC(=O)c1cc(C(C)C)nc2c1cnn2C(C)C (stereo not drawn)	x	x	n	x	x	x	x	x	x
COc1ccc2nc(Nc3nc(C)c(Cc4ccccc4Cl)c(=O)[nH]3)nc(C)c2c1	x	x	n	x	x	x	x	x	x
Cc1ccc(-c2cc(C(=O)OCc3ccc(-c4ccccc4)cc3)c3ccccc3n2)cc1	x	x	n	x	x	x	x	x	x
O=C(NC1CCCC1)C(c1ccccc1)N(C(=O)c1csnn1)c1ccccc1F (stereo not drawn)	u	n	n	n	n	n	n	n	25.1µM
C#CC(=O)N(c1cc(OC)ccc1OC)C(C(=O)NC1CCCC1)c1cccs1 (stereo not drawn)	u	u	n	n	n	n	n	n	44.7µM
COC(=O)c1cc(NC(=O)c2ccccc2OC)c(F)cc1F	x	x	n	x	x	x	x	x	x
CC(=O)c1cccc(NC(=O)C(C)Sc2cc(Cl)ccc2Cl)c1 (stereo not drawn)	x	x	n	x	x	x	x	x	x
CC(=O)c1cccc(NC(=O)/C=C/c2ccc([N+](=O)[O-])s2)c1	n	u	n	u	n	n	x	x	x
CNC(=O)NC(=O)C(C)OC(=O)c1oc2ccccc2c1CSc1ccc(Cl)cc1 (stereo not drawn)	n	n	n	n	n	n	x	x	x
Cc1cc(C)n(-c2ccc(C(=O)OCC(=O)NC(=O)NC3CCCC3)cc2)n1	x	x	n	x	x	x	x	x	x
Cn1c2ccccc2c2ccc3c(c21)C(=O)C=CC3=O	23.3µM	n	n	11.2µM	n	n	n	n	10µM
COc1cc2c(-c3ccccc3Cl)nc3c(c(C)nn3-c3ccccc3)c2cc1OC	u	n	n	n	n	n	n	n	5.01µM
CCOc1cccc(N(C(=O)Cc2cccs2)C(C(=O)NC2CCCCC2)c2cccn2C)c1 (stereo not drawn)	u	n	n	n	n	n	n	n	16µM
CC(c1ccccc1)N(CCC(c1ccccc1)C1CCOC(C)(C)C1)C(=O)c1ccco1 (stereo not drawn)	u	n	n	n	n	n	x	x	x
SMILES	mIDH1 inhibitor	Vif-APOBEC3G blk	LDHA inh	Vif-APOBEC3F blk	PTHR1 ag	PINK1 modulator	Resorufin autofl	IDH1 WT	IDH1 R132H conf
O=S(=O)(c1ccc(NC(=S)N/N=C/c2cccc(Oc3ccccc3)c2)cc1)N1CCOCC1	u	n	n	n	n	n	n	n	u
COc1ccc(N2C(=O)CCSC23C(=O)N(Cc2ccc(F)cc2)c2ccccc23)cc1 (stereo not drawn)	32µM	n	n	n	n	n	n	n	35µM
Cc1ccccc1NC(=O)/C=C/c1cccs1	n	n	n	n	n	n	x	x	x
O=S(=O)(c1ccc(NC(=S)NN=Cc2ccccc2O)cc1)N1CCCCC1	46µM	n	n	n	n	n	n	n	22µM
Cc1cc(C)cc(N(CC(=O)NC2CCCCC2)C(=O)c2ccc(C)s2)c1	u	n	n	n	n	x	n	n	20µM
CCCSC1=C(C#N)C(c2cccnc2)C(C(=O)OCC)=C(c2ccccc2)N1 (stereo not drawn)	u	n	n	n	n	n	x	x	x
CN1C=CC2=C(C#N)C(N)C(C#N)(C#N)[C@H](c3ccccc3)[C@H]2C1 (stereo partly drawn)	u	n	n	n	n	12.6µM	n	n	u
O=C(c1ccccc1)c1ccc(OC(=O)c2cccs2)cc1	x	x	n	x	x	x	x	x	x
Cc1nn(CCc2nn[nH]n2)c2nc(-c3ccc(C4CCCCC4)cc3)cc(C(F)(F)F)c12	52.1µM	n	n	n	n	u	n	50.1µM	39.8µM
COc1ccc(CN(C)CCc2ccccn2)cc1OC	n	n	n	n	n	n	x	x	x
Cc1ccc(O)c(-c2n[nH]c3c2C(c2ccc(F)cc2)N(Cc2ccco2)C3=O)c1 (stereo not drawn)	39.8µM	n	n	n	n	n	n	n	28.2µM
Oc1[nH]c2ccccc2c1N=Nc1ccc(F)cc1	n	u	n	u	n	n	x	x	x
Cc1nn(-c2ccccc2)c(Cl)c1CN(C(=O)CCl)c1ccc(Cl)cc1	52µM	n	n	n	n	n	n	n	28µM
Cc1cc(NC(=O)CCC(=O)N(c2ccccc2)C(C(=O)NC2CCCC2)c2ccc(F)cc2)no1 (stereo not drawn)	u	n	n	n	n	n	n	n	u
Cc1ccc(-c2cc3c(n2-c2ccc(C(=O)O)cc2)CCCC3=O)cc1	u	n	n	n	n	n	n	n	35.5µM
